# Experimental data reported in the supplement of paper PMC8728848.
# The entries come from a sample that favours the strongest signals as a whole.
# B1: Eosinophil cationic protein (ECP) (Homo sapiens), P12724 (protein)
# chain: MVPKLFTSQICLLLLLGLMGVEGSLHARPPQFTRAQWFAIQHISLNPPRCTIAMRAINNYRWRCKNQNTFLRTTFANVVNVCGNQSIRCPHNRTLNNCHRSRFRVPLLHCDLINPGAQNISNCTYADRPGRRFYVVACDNRDPRDSPRYPVVPVHLDTTI
# B2: SUN4P (Saccharomyces cerevisiae), P53616 (protein)
# chain: MGSSHHHHHHSSGLVPRGSHNGSIYGDLADFSGPYEKFEDGTIPCGQFPSGQGVIPISWLDEGGWSGVENTDTSTGGSCKEGSYCSYACQPGMSKTQWPSDQPSDGRSIGGLLCKDGYLYRSNTDTDYLCEWGVDAAYVVSELSNDVAICLTDYPGTENMVIPTYVQAGDSLPLTVVDQDTYYTWQGLKTSAQYYVNNAGISVEDACVWGSSSSGVGNWAPLNFGAGSSDGVAYLSLIPNPNNGNALNFNVKIVAADDSSTVNGECIYENGSFSGGSDGCTVSVTAGKAKFVLYN
# Columns and labels:
# Assay in all cases: glycan array binding signal (z-score within array); higher = stronger binding
# [1] = target: Fuc(a1-2)Gal(b1-3)[Fuc(a1-4)]GlcNAc(b1-3)[Gal(b1-4)GlcNAc(b1-6)]Gal(b1-4)Glc; conditions: glycan notation: IUPAC condensed, linker removed
# Summary of the method: (§1)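 Negative Z-scores can be read as non-binding. The Z-score is calculated within each array and then averaged across arrays of one protein sequence at different concentrations or buffers and across linkers. Arrays, 3228 in all, were curated from the Consortium for Functional Glycomics database and kept only where the protein sequence was available.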
# Fuc(a1-2)Gal(b1-4)Glc = conditions: glycan notation: IUPAC condensed, linker removed
# Summary of the method: as §1
# [2] = target: Fuc(a1-2)Gal(b1-4)[Fuc(a1-3)]GlcNAc(b1-3)GalNAc; conditions: glycan notation: IUPAC condensed, linker removed
# Summary of the method: as §1
# [3] = target: Fuc(a1-2)[Gal(a1-4)]Gal(b1-4)GlcNAc; conditions: glycan notation: IUPAC condensed, linker removed
# Summary of the method: as §1
# [4] = target: Fuc(a1-2)[GalNAc(a1-3)]Gal; conditions: glycan notation: IUPAC condensed, linker removed
# Summary of the method: as §1
# [5] = target: Fuc(a1-3)[Gal(b1-4)]GlcNAc(b1-6)GalNAc; conditions: glycan notation: IUPAC condensed, linker removed
# Summary of the method: as §1
# [6] = target: Fuc(a1-3)[GalNAc(b1-4)]GlcNAc; conditions: glycan notation: IUPAC condensed, linker removed
# Summary of the method: as §1
# [7] = target: Gal(a1-3)Fuc(a1-2)Gal(b1-4)GlcNAc(b1-3)[Gal(a1-3)Fuc(a1-2)Gal(b1-4)GlcNAc(b1-6)]GalNAc; conditions: glycan notation: IUPAC condensed, linker removed
# Summary of the method: as §1
# [8] = target: Gal(a1-3)Gal(b1-3)GlcNAc(b1-2)Man(a1-3)[Gal(a1-3)Gal(b1-3)GlcNAc(b1-2)Man(a1-6)]Man(b1-4)GlcNAc(b1-4)GlcNAc; conditions: glycan notation: IUPAC condensed, linker removed
# Summary of the method: as §1
# [9] = target: Gal(a1-3)Gal(b1-4)[Fuc(a1-3)]GlcNAc(b1-2)Man(a1-3)[Gal(a1-3)Gal(b1-4)[Fuc(a1-3)]GlcNAc(b1-2)Man(a1-6)]Man(b1-4)GlcNAc(b1-4)GlcNAc; conditions: glycan notation: IUPAC condensed, linker removed
# Summary of the method: as §1
# Gal(a1-4)Gal(b1-4)Glc = conditions: glycan notation: IUPAC condensed, linker removed
# Summary of the method: as §1
# [10] = target: Gal(b1-3)GlcNAc(b1-6)Gal(b1-4)GlcNAc; conditions: glycan notation: IUPAC condensed, linker removed
# Summary of the method: as §1
# [11] = target: Gal(b1-3)[Fuc(a1-4)]GlcNAc(b1-2)Man(a1-3)[Gal(b1-3)[Fuc(a1-4)]GlcNAc(b1-2)Man(a1-6)]Man(b1-4)GlcNAc(b1-4)GlcNAc; conditions: glycan notation: IUPAC condensed, linker removed
# Summary of the method: as §1
# [12] = target: Gal(b1-4)GlcNAc(b1-2)Man(a1-3)Man(b1-4)GlcNAc(b1-4)GlcNAc; conditions: glycan notation: IUPAC condensed, linker removed
# Summary of the method: as §1
# [13] = target: Gal(b1-4)GlcNAc(b1-2)Man(a1-3)[Gal(b1-4)GlcNAc(b1-2)Man(a1-6)]Man(b1-4)GlcNAc(b1-4)[Fuc(a1-6)]GlcNAc; conditions: glycan notation: IUPAC condensed, linker removed
# Summary of the method: as §1
# [14] = target: Gal(b1-4)GlcNAc(b1-2)Man(a1-6)Man(b1-4)GlcNAc(b1-4)GlcNAc; conditions: glycan notation: IUPAC condensed, linker removed
# Summary of the method: as §1
# [15] = target: Gal(b1-4)GlcNAc(b1-3)[Gal(b1-4)GlcNAc(b1-6)]GalNAc; conditions: glycan notation: IUPAC condensed, linker removed
# Summary of the method: as §1
# [16] = target: Gal(b1-4)GlcNAc(b1-6)[Gal(b1-3)]GalNAc; conditions: glycan notation: IUPAC condensed, linker removed
# Summary of the method: as §1
# Gal3S(b1-4)GlcNAc = conditions: glycan notation: IUPAC condensed, linker removed
# Summary of the method: as §1
# [17] = target: Gal3S(b1-4)[Fuc(a1-3)]Glc; conditions: glycan notation: IUPAC condensed, linker removed
# Summary of the method: as §1
# Gal3S4S(b1-4)GlcNAc = conditions: glycan notation: IUPAC condensed, linker removed
# Summary of the method: as §1
# Gal3S6S(b1-4)GlcNAc = conditions: glycan notation: IUPAC condensed, linker removed
# Summary of the method: as §1
# GalNAc(b1-3)Gal = conditions: glycan notation: IUPAC condensed, linker removed
# Summary of the method: as §1
# Glc(b1-4)Glc = conditions: glycan notation: IUPAC condensed, linker removed
# Summary of the method: as §1
# [18] = target: GlcNAc(a1-4)Gal(b1-4)GlcNAc(b1-3)Gal(b1-4)GlcNAc; conditions: glycan notation: IUPAC condensed, linker removed
# Summary of the method: as §1
# [19] = target: GlcNAc(a1-4)Gal(b1-4)GlcNAc(b1-3)Gal(b1-4)[Fuc(a1-3)]GlcNAc(b1-3)Gal(b1-4)[Fuc(a1-3)]GlcNAc; conditions: glycan notation: IUPAC condensed, linker removed
# Summary of the method: as §1
# [20] = target: GlcNAc(a1-6)Gal(b1-4)GlcNAc; conditions: glycan notation: IUPAC condensed, linker removed
# Summary of the method: as §1
# [21] = target: GlcNAc(b1-6)Gal(b1-4)GlcNAc; conditions: glycan notation: IUPAC condensed, linker removed
# Summary of the method: as §1
# Kdn(a2-3)Gal(b1-3)GalNAc = conditions: glycan notation: IUPAC condensed, linker removed
# Summary of the method: as §1
# [22] = target: Man(a1-2)Man(a1-3)[Man(a1-2)Man(a1-6)]Man; conditions: glycan notation: IUPAC condensed, linker removed
# Summary of the method: as §1
# GalNAc(b1-4)GlcNAc = conditions: glycan notation: IUPAC condensed, linker removed; mutation: R276L
# Summary of the method: as §1
# Glc(a1-6)Glc(a1-6)Glc = conditions: glycan notation: IUPAC condensed, linker removed; mutation: R276L
# Summary of the method: as §1
# [23] = target: GlcNAc(a1-4)Gal(b1-3)GlcNAc; conditions: glycan notation: IUPAC condensed, linker removed; mutation: R276L
# Summary of the method: as §1
# [24] = target: GlcNAc(a1-4)Gal(b1-4)GlcNAc(b1-3)Gal(b1-4)Glc; conditions: glycan notation: IUPAC condensed, linker removed; mutation: R276L
# Summary of the method: as §1
# [25] = target: GlcNAc(b1-3)Gal(b1-4)GlcNAc(b1-3)GalNAc; conditions: glycan notation: IUPAC condensed, linker removed; mutation: R276L
# Summary of the method: as §1
# [26] = target: Man(a1-3)[Man(a1-6)]Man(b1-4)GlcNAc(b1-4)GlcNAc; conditions: glycan notation: IUPAC condensed, linker removed; mutation: R276L
# Summary of the method: as §1
# [27] = target: Man(a1-3)[Man(a1-6)]Man(b1-4)GlcNAc(b1-4)[Fuc(a1-6)]GlcNAc; conditions: glycan notation: IUPAC condensed, linker removed; mutation: R276L
# Summary of the method: as §1
# [28] = target: Neu5Ac(a2-3)Gal(b1-3)GlcNAc; conditions: glycan notation: IUPAC condensed, linker removed; mutation: R276L
# Summary of the method: as §1
# [29] = target: Neu5Ac(a2-3)Gal(b1-3)[Neu5Ac(a2-6)]GalNAc; conditions: glycan notation: IUPAC condensed, linker removed; mutation: R276L
# Summary of the method: as §1
# Neu5Ac(a2-3)Gal(b1-4)Glc = conditions: glycan notation: IUPAC condensed, linker removed; mutation: R276L
# Summary of the method: as §1
# [30] = target: Neu5Ac(a2-3)Gal6S(b1-4)[Fuc(a1-3)]GlcNAc; conditions: glycan notation: IUPAC condensed, linker removed; mutation: R276L
# Summary of the method: as §1
# [31] = target: Neu5Ac(a2-3)[GalNAc(b1-4)]Gal(b1-4)Glc; conditions: glycan notation: IUPAC condensed, linker removed; mutation: R276L
# Summary of the method: as §1
# [32] = target: Neu5Ac(a2-6)Gal(b1-4)GlcNAc(b1-2)Man; conditions: glycan notation: IUPAC condensed, linker removed; mutation: R276L
# Summary of the method: as §1
# [33] = target: Neu5Ac(a2-6)Gal(b1-4)GlcNAc(b1-2)Man(a1-6)[GlcNAc(b1-2)Man(a1-3)]Man(b1-4)GlcNAc(b1-4)GlcNAc; conditions: glycan notation: IUPAC condensed, linker removed; mutation: R276L
# Summary of the method: as §1
# [34] = target: Neu5Ac(a2-6)GlcNAc(b1-4)GlcNAc; conditions: glycan notation: IUPAC condensed, linker removed; mutation: R276L
# Summary of the method: as §1
# [35] = target: Neu5Gc(a2-3)Gal(b1-3)GlcNAc; conditions: glycan notation: IUPAC condensed, linker removed; mutation: R276L
# Summary of the method: as §1
# [36] = target: Neu5Gc(a2-3)Gal(b1-4)GlcNAc(b1-3)Gal(b1-4)GlcNAc(b1-2)Man(a1-3)[Neu5Gc(a2-3)Gal(b1-4)GlcNAc(b1-3)Gal(b1-4)GlcNAc(b1-2)Man(a1-6)]Man(b1-4)GlcNAc(b1-4)GlcNAc; conditions: glycan notation: IUPAC condensed, linker removed; mutation: R276L
# Summary of the method: as §1
binder,measurement,setting,value
B1,glycan array binding signal (z-score),[1],-0.315
same,glycan array binding signal (z-score),Fuc(a1-2)Gal(b1-4)Glc,-0.348
same,glycan array binding signal (z-score),[2],2.14
same,glycan array binding signal (z-score),[3],-0.421
same,glycan array binding signal (z-score),[4],-0.298
same,glycan array binding signal (z-score),[5],2.25
same,glycan array binding signal (z-score),[6],-0.183
same,glycan array binding signal (z-score),[7],0.494
same,glycan array binding signal (z-score),[8],1.32
same,glycan array binding signal (z-score),[9],2.23
same,glycan array binding signal (z-score),Gal(a1-4)Gal(b1-4)Glc,-0.102
same,glycan array binding signal (z-score),[10],-0.17
same,glycan array binding signal (z-score),[11],0.007
same,glycan array binding signal (z-score),[12],-0.103
same,glycan array binding signal (z-score),[13],0.16
same,glycan array binding signal (z-score),[14],-0.08
same,glycan array binding signal (z-score),[15],-0.091
same,glycan array binding signal (z-score),[16],-0.081
same,glycan array binding signal (z-score),Gal3S(b1-4)GlcNAc,0.818
same,glycan array binding signal (z-score),[17],2.4
same,glycan array binding signal (z-score),Gal3S4S(b1-4)GlcNAc,-0.557
same,glycan array binding signal (z-score),Gal3S6S(b1-4)GlcNAc,2.7
same,glycan array binding signal (z-score),GalNAc(b1-3)Gal,-0.382
same,glycan array binding signal (z-score),Glc(b1-4)Glc,0.024
same,glycan array binding signal (z-score),[18],8.33
same,glycan array binding signal (z-score),[19],4.18
same,glycan array binding signal (z-score),[20],3.15
same,glycan array binding signal (z-score),[21],0.126
same,glycan array binding signal (z-score),Kdn(a2-3)Gal(b1-3)GalNAc,0.204
same,glycan array binding signal (z-score),[22],-0.495
B2,glycan array binding signal (z-score),GalNAc(b1-4)GlcNAc,-0.514
same,glycan array binding signal (z-score),Glc(a1-6)Glc(a1-6)Glc,-1.11
same,glycan array binding signal (z-score),[23],1.83
same,glycan array binding signal (z-score),[24],-1.22
same,glycan array binding signal (z-score),[18]; mutation: R276L,-0.664
same,glycan array binding signal (z-score),[25],2.14
same,glycan array binding signal (z-score),[26],-0.241
same,glycan array binding signal (z-score),[27],-0.543
same,glycan array binding signal (z-score),[28],0.214
same,glycan array binding signal (z-score),[29],-0.468
same,glycan array binding signal (z-score),Neu5Ac(a2-3)Gal(b1-4)Glc,-1.01
same,glycan array binding signal (z-score),[30],-1.12
same,glycan array binding signal (z-score),[31],1.36
same,glycan array binding signal (z-score),[32],0.374
same,glycan array binding signal (z-score),[33],0.936
same,glycan array binding signal (z-score),[34],2.98
same,glycan array binding signal (z-score),[35],0.424
same,glycan array binding signal (z-score),[36],-0.663
